Measured values as given in PubChem BioAssay AID1159580 (chemical genetic matrix, 2015).
Values joined by “and” are separate entries in the source; they are usually repeats but may differ in a detail not shown here. Equal entries are not always repeated. Among all 5,500 compounds or so, about 2,000 (36%) were called active. Roughly 18% stayed inconclusive and do not appear here. Cut-off read from the data, not from the text of the source: active = normalized growth mostly below about 0.91 (no sharp cut-off); inconclusive = no clear call, values can overlap the other calls; inactive = mostly above about 0.92. The list shows a part of the results.

Experiment: chemical genetic growth profiling, strain panel (AID 1159580);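 note: tested at 20 µM; growth read once vehicle control cultures reached saturation at 30 °C; 1 = growth at the plate median or of vehicle wells; lower values mean less growth of the strain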
Conditions: S. cerevisiae deletion strains, growth OD

Measured: normalized growth

CC(C)N(CCC(C(N)=O)(c1ccccc1)c1ccccn1)C(C)C (stereo not drawn)
active: locus YKL160W, strain elf1, active compounds read low 0.139 | locus YKR026C, strain gcn3, active compounds read low 0.441 | locus YKR091W, strain srl3, active compounds read low 0.559 | locus YLL001W, strain dnm1, active compounds read low 0.0623 | locus YLL026W, active compounds read low 0.0653 | locus YLL041C, strain sdh2, active compounds read low 0.411 | locus YLR027C, strain aat2, active compounds read low 0.0601 | locus YLR221C, strain rsa3, active compounds read low 0.0673 | locus YLR258W, strain gsy2, active compounds read low 0.0927 | locus YLR262C, strain YPT6 (second series), active compounds read low 0.0974 | locus YLR320W, strain mms22, active compounds read low 0.104 | locus YLR342W, strain FKS1, active compounds read low 0.0913 | locus YLR357W, strain rsc2, active compounds read low 0.133 | locus YLR370C, strain arc18, active compounds read low 0.0613 | locus YLR384C, strain iki3, active compounds read low 0.0647 | locus YML120C, strain ndi1, active compounds read low 0.0595 | locus YMR058W, strain fet3, active compounds read low 0.0623 | locus YMR125W, strain sto1, active compounds read low 0.309 | locus YMR129W, active compounds read low 0.0614 | locus YMR205C, strain PFK2, active compounds read low 0.193 | locus YMR231W, strain pep5, active compounds read low 0.095 | locus YNL071W, strain lat1, active compounds read low 0.0658 | locus YNL209W, strain ssb2, active compounds read low 0.0612 | locus YNL248C, strain rpa49, active compounds read low 0.0783 | locus YNL322C, strain KRE1 (second series), active compounds read low 0.0713 | locus YNR049C, strain mso1, active compounds read low 0.0601 | locus YOR001W, strain rrp6, active compounds read low 0.0692 | locus YOR070C, strain gyp1, active compounds read low 0.0654 | locus YOR080W, strain dia2, active compounds read low 0.0699 | locus YOR083W, strain WHI5, active compounds read low 0.227 | locus YOR106W, strain vam3, active compounds read low 0.0676 | locus YOR265W, strain rbl2, active compounds read low 0.0664 | locus YOR270C, strain vph1, active compounds read low 0.0928 | locus YOR290C, strain snf2, active compounds read low 0.0671 | locus YPL051W, strain arl3, active compounds read low 0.0788 | locus YPL078C, strain atp4, active compounds read low 0.0695 | locus YPL106C, strain sse1, active compounds read low 0.117 | locus YPL240C, strain hsp82, active compounds read low 0.278
inactive: locus YJR066W, strain TOR1, active compounds read low 0.994 | locus YJR075W, strain HOC1, active compounds read low 1.02 | locus YKL009W, strain mrt4, active compounds read low 0.97 | locus YKL068W, active compounds read low 0.98 | locus YKL085W, strain MDH1 (second series), active compounds read low 0.988 | locus YKL085W, strain MDH1, active compounds read low 0.988 | locus YKR001C, strain vps1, active compounds read low 0.988 | locus YLR039C, strain RIC1, active compounds read low 0.972 | locus YLR058C, strain SHM2, active compounds read low 0.979 | locus YLR102C, strain apc9, active compounds read low 0.987 | locus YLR113W, strain HOG1, active compounds read low 1.06 | locus YLR262C, strain YPT6, active compounds read low 0.963 | locus YLR268W, strain sec22, active compounds read low 0.999 | locus YLR330W, strain CHS5, active compounds read low 0.989 | locus YLR342W, strain FKS1 (second series), active compounds read low 1.02 | locus YLR371W, strain rom2, active compounds read low 0.997 | locus YLR418C, strain cdc73, active compounds read low 0.967 | locus YML016C, strain PPZ1, active compounds read low 0.997 | locus YML032C, strain rad52, active compounds read low 1.01 | locus YML124C, strain tub3, active compounds read low 0.994 | locus YMR078C, strain ctf18, active compounds read low 0.978 | locus YMR223W, strain ubp8, active compounds read low 0.978 | locus YMR263W, strain SAP30, active compounds read low 0.991 | locus YMR307W, strain GAS1, active compounds read low 1.01 and 0.995 and 1.02 | locus YNL067W, strain RPL9B, active compounds read low 0.973 | locus YNL128W, strain TEP1, active compounds read low 1.02 and 0.999 | locus YNL153C, strain GIM3, active compounds read low 0.983 and 1.03 | locus YNL175C, strain NOP13, active compounds read low 0.978 and 1.02 | locus YNL183C, strain NPR1, active compounds read low 1 | locus YNL197C, strain WHI3, active compounds read low 1.01 and 0.977 | locus YNL224C, strain SQS1, active compounds read low 0.978 and 1.01 | locus YNL233W, strain BNI4, active compounds read low 0.972 | locus YNL250W, strain rad50, active compounds read low 1.01 | locus YNL271C, strain bni1, active compounds read low 0.996 | locus YNL298W, strain CLA4, active compounds read low 0.997 | locus YNL307C, strain MCK1, active compounds read low 0.999 | locus YNL322C, strain KRE1, active compounds read low 0.977 and 1.02 | locus YNR052C, strain pop2, active compounds read low 0.997 | locus YOL012C, strain htz1 0.863 | locus YOL147C, strain pex11, active compounds read low 0.984 | locus YOR061W, strain CKA2, active compounds read low 0.998 | locus YOR069W, strain VPS5, active compounds read low 0.996 | locus YOR083W, strain WHI5 (second series), active compounds read low 1 and 0.957 | locus YOR136W, strain idh2, active compounds read low 1.01 | locus YOR144C, strain elg1, active compounds read low 0.996 | locus YOR184W, strain ser1, active compounds read low 0.995 | locus YOR231W, strain MKK1, active compounds read low 1.02 | locus YOR316C, strain cot1, active compounds read low 1 | locus YPL241C, strain CIN2, active compounds read low 0.995 and 1.01 | locus YPL256C, strain CLN2, active compounds read low 0.991 | locus YPR119W, strain clb2, active compounds read low 0.997 | locus YPR141C, strain kar3, active compounds read low 0.962 | locus YPR163C, strain tif3, active compounds read low 0.989 | locus YPR167C, strain met16, active compounds read low 1.01 | strain wtn01, active compounds read low 0.996
